Hit rate of the full screen: of about 320,000 compounds, about 2,100 (0.66%) were called active. Inconclusive results (about 53%) are left out. The call rests on the fitted dose curve; in most records, active means well fitted inhibition curve with a large enough effect in the signal ratio, with a control signal flat (not every such curve was filed as active); inconclusive means small, poorly fitted or top-dose-only effect, or effect the other way, or a change in a side signal; inactive means flat fitted curve, though single readings scatter; the % refers to the signal ratio. This excerpt belongs to a sample that is enriched for actives.
test: qHTS Assay for Lipid Storage Modulators in Drosophila S3 Cells; conditions: BODIPY lipid droplet fluorescence, 18-24 h, cells fed with added oleic acid; cell number change: measured here: cell count max response; series mostly up to 46.1 µM; lipid storage change, negative = inhibition: at the top concentration;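 on cell number change: cells counted by Cell Tracker Red CMTPX staining in the red channel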; on lipid storage change, negative = inhibition: on the % scale 0 is the no-effect control and ±100 the full control effect
Summary of the method: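 Laser-scanning cytometry quantifies lipid droplet accumulation (500–530 nm total intensity; droplet/cell object ratio) in oleic acid-fed (400 uM added) Drosophila S3 cells treated with a concentration series. 20 uM Triacsin C defined 100% inhibition.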
Potency means the concentration at half of the fitted maximal effect.

SMILES | lipid storage change, negative = inhibition | cell number change [%] | Potency | outcome
CN1CCN(NC(=O)c2cc(S(=O)(=O)Nc3ccc(Cl)cc3)ccc2Cl)CC1 | 19% (inactive) | 18.2 | – | –
O=C(CSc1nnc2c(Cl)cc(Cl)cn12)N1CCN(S(=O)(=O)c2ccccc2)CC1 | 29.6% (inactive) | 0.68 | – | –
CCC(=O)N1CCc2cc(OC)c(OC)cc2C1COc1ccccc1OC (stereo not drawn) | -23.2% (inactive) | -0.404 | – | –
COc1ccc(-c2cc(CNC(=O)CN3CCN(C)CC3)on2)cc1 | – | -114 | 4.11 µM (active) | –
CC1(C)Cc2c(cnn2-c2ccc(F)cc2)C(NC(=O)c2ccoc2)C1 (stereo not drawn) | 22% (inactive) | 6.57 | – | –
COc1ccccc1NS(=O)(=O)c1cc(NC(=O)CCNC(C)=O)ccc1C | 6.34% (inactive) | 9.21 | – | –
Cc1ccccc1NC(=O)Cc1nnc(N)s1 | 0.0585% (inactive) | -0.0956 | – | –
Cc1ccsc1C=Nc1ccc(O)cc1 | -2.45% (inactive) | -20.6 | – | –
CCN(CC)c1nc(-c2ccc(C(=O)NN)cc2)nc(-c2ccc(C(=O)NN)cc2)n1 | 16.7% (inactive) | 26.3 | – | –
Cc1cccc(NC(=O)c2cc(Cl)ccc2[N+](=O)[O-])c1 | 4.85% (inactive) | – | – | –
O=C(CN1CCN(S(=O)(=O)c2ccccc2)CC1)Nc1ccccc1C(=O)c1ccccc1 | 1.48% (inactive) | 4.18 | – | –
O=C(NCc1ccccc1Cl)c1cccc(C(F)(F)F)c1 | -6.95% (inactive) | -20.2 | – | –
CCOC(=O)C1=C(C)NC2=C(C(=O)c3ccccc32)C1c1ccc([N+](=O)[O-])o1 (stereo not drawn) | – | 12.6 | – | inactive
Cn1c(C(=O)NCCC2=CCCCC2)cc2c(=O)n3ccccc3nc21 | – | – | – | inactive
COc1ccccc1N(CCC#N)C(=O)CSc1nc(-c2ccccc2)cn1N | 21.1% (inactive) | -6.12 | – | –
CC(C)Cc1nnc(NC(=O)C2CCN(C(=O)c3ccc(F)cc3)CC2)s1 | – | – | – | inactive
O=C(/C=C\c1ccc(-c2cccc([N+](=O)[O-])c2)o1)N1CCOCC1 | 0.516% (inactive) | 1.96 | – | –
Cc1c(NC(=O)CSc2nnc(C(C)Oc3ccc(Cl)cc3)n2-c2ccccc2)c(=O)n(-c2ccccc2)n1C (stereo not drawn) | 6.38% (inactive) | 8.96 | – | –
O=C(O)c1ccccc1C(=O)N1CCN(C(=O)c2ccccc2Cl)CC1 | 2.44% (inactive) | 18.7 | – | –
O=c1[nH]ncc(N2CCN(Cc3ccccc3)CC2)c1Cl | 13.6% (inactive) | 12.7 | – | –
CC(=O)N1c2ccc(S(=O)(=O)N(C)CC(=O)NC3CCCCC3C)cc2CC1C (stereo not drawn) | – | – | – | inactive
COc1ccc(NC(C)=O)cc1S(=O)(=O)NC(Cc1ccccc1)C(=O)NCc1ccccc1C (stereo not drawn) | – | -19.4 | 1.84 µM (active) | –
CC(C)(C)c1ccc(Cn2nnc3c(=O)[nH]c(C4CCN(C(=O)c5ccco5)CC4)nc32)cc1 | – | -8.06 | 20.6 µM (active) | –
COc1cc2c(cc1OC)CN(c1ccc3ccccc3n1)CC2 | – | -10.9 | 14.6 µM (active) | –

SMILES | lipid storage change, negative = inhibition | cell number change [%] | Potency | outcome
CCN(CC(=O)Nc1ccc(OC)cc1)C(=O)CCS(=O)(=O)c1ccc(C)cc1 | -1.53% (inactive) | 4.09 | – | –
CCOC(=O)Cn1c(=N)n(Cc2ccccc2F)c2ccccc21 | – | -1.47 | 18.4 µM (active) | –
COC(=O)c1ccc(OC(=O)CCN2C(=O)C3C4c5ccccc5C(c5ccccc54)C3C2=O)cc1 (stereo not drawn) | -0.417% (inactive) | -1.2 | – | –
O=C(NCCCN1CCCCC1)C1CCCN(c2ncnc3c2nc2n3CCCCC2)C1 (stereo not drawn) | – | -4.96 | 29.1 µM (active) | –
O=S(=O)(O)c1cc(OS(=O)(=O)c2ccccc2)cc2ccccc12 | -11.6% (inactive) | 6.99 | – | –
OCCN(Cc1ccccc1)Cc1ccccc1F | -8.72% (inactive) | -24.2 | – | –
CN(C)c1ccc(/C=C/C(=O)c2ccccc2O)cc1 | -9.67% (inactive) | – | – | –
O=C1/C(=C\c2cccnc2)CCc2ccccc21 | 5.43% (inactive) | -16.3 | – | –
CCOC(=O)/C(=N\Nc1ccc(C(C)=O)cc1)c1csc(Nc2ccccc2)n1 | – | 17.1 | 16.4 µM (active) | –
Cc1nn(-c2ccccc2)c(C)c1S(=O)(=O)O | 28.4% (inactive) | -1.62 | – | –
COc1cccc(CNC(=O)c2ccc(NC(=O)CC3SC(N4CCCCC4)=NC3=O)cc2)c1 (stereo not drawn) | -26.4% (inactive) | 11.7 | – | –
CCc1ccc(OCCCCCn2ccnc2)cc1 | – | -11.6 | 4.61 µM (active) | –
CN(C)CCCCOc1ccccc1-c1ccccc1 | -7.9% (inactive) | -4.23 | – | –
CC1CCc2nc(N)c(C#N)c(-c3cccn3C)c2C1 (stereo not drawn) | 12% (inactive) | – | – | –
Nc1nc(-c2ccccc2)c(-c2ccccc2)n1N | – | – | – | inactive
CCCn1c(N)c(C(=O)CSc2nnc(C3CC3)n2Cc2ccccc2)c(=O)[nH]c1=O | -10.4% (inactive) | 7.78 | – | –
Cc1cc(C)c(S(=O)(=O)Nc2nnc(C)s2)c(C)c1 | -4.87% (inactive) | -0.995 | – | –
O=C(Nc1nc2ccc([N+](=O)[O-])cc2s1)C1CCCO1 (stereo not drawn) | 3.18% (inactive) | -16.8 | – | –
Cc1cc(/C(N)=N/OC(=O)Nc2ccccc2)no1 | -0.219% (inactive) | 22.2 | – | –
CS(=O)(=O)N(CC(=O)NCC1CCCO1)c1ccc(Cl)c(Cl)c1 (stereo not drawn) | -6.64% (inactive) | -7.69 | – | –
O=C(Nc1ccc(N2CCOCC2)cc1)C1CC(=O)N(c2ccc(F)cc2)C1 (stereo not drawn) | -18.1% (inactive) | 18.8 | – | –
CCCc1c(O)nc(SCC(=O)O)[nH]c1=O | 23.9% (inactive) | -0.742 | – | –
CN=C1SC(CC(=O)Nc2ccc(F)cc2F)C(=O)N1/N=C/c1ccc(OC(F)F)c(OC)c1 (stereo not drawn) | -6.72% (inactive) | 8.82 | – | –
CC(=O)Cc1cc(=O)c2c(C)cc(O)c(C3OC(CO)C(O)C(O)C3O)c2o1 (stereo not drawn) | -1.85% (inactive) | -1.27 | – | –

SMILES | lipid storage change, negative = inhibition | cell number change [%] | Potency | outcome
O=C(Cc1cccc(F)c1)N1CCCC(CO)(Cc2ccc(F)cc2F)C1 (stereo not drawn) | – | 17.6 | – | inactive
CCCOc1ccc(N2C(=O)CC(NCCc3ccc(S(N)(=O)=O)cc3)C2=O)cc1 (stereo not drawn) | 1.73% (inactive) | 11.4 | – | –
CCOC(=O)CNC(=O)c1sc(NC(=O)c2ccccc2)nc1C | 13.4% (inactive) | -2.79 | – | –
C=CCNC(=S)NNC(=O)C(CCCC)CC(C)O (stereo not drawn) | – | -5.26 | 29.1 µM (active) | –
Cc1sc2nc(COC(=O)c3ccc(N4CCCC4)c([N+](=O)[O-])c3)[nH]c(=O)c2c1C | 11.9% (inactive) | 5.98 | – | –
COc1ccc(CCNC(=O)C2CCC(=O)N2Cc2ccccc2Cl)cc1OC (stereo not drawn) | -20.8% (inactive) | -14.8 | – | –
O=C(CSc1ncnc2c1nnn2Cc1ccccc1)NC1CCCC1 | -19% (inactive) | -1.92 | – | –
O=S(=O)(c1ccc(-c2ccccc2)cc1)N1CCCCC1 | – | 14.2 | – | inactive
CCc1cc(=O)oc2c(C)c(OCC(=O)N3CC[C@@]4(O)CCCC[C@H]4C3)ccc12 | -24.5% (inactive) | 2.62 | – | –
S=C1NCCOCCNC(=S)NCCOCCOCCN1 | -11.6% (inactive) | 28 | – | –
O=C(CSc1nccn1Cc1ccco1)Nc1ccccc1 | -11.6% (inactive) | 2.09 | – | –
CCOc1ccc(/C=C/c2nc(C#N)c(NCCCOC)o2)cc1 | – | -10.5 | 18.4 µM (active) | –
C=CCOc1ccc(-c2nc3c(c(=O)[nH]c(=O)n3CCC)n2CCCC)cc1 | – | 22.5 | 2.91 µM (active) | –
CC(C)C(C(=O)Nc1ccc2c(c1)OCO2)N1C(=O)c2ccccc2C1=O (stereo not drawn) | – | -19.4 | – | inactive
CCOC(=O)N=S(N)(=O)c1ccc(Cl)cc1 (stereo not drawn) | -21% (inactive) | -0.647 | – | –
CCCn1c(SCCN2CCOCC2)nc2c1c(=O)n(C)c(=O)n2C | – | – | – | inactive
Cc1cc2c(cc1S(=O)(=O)N1CCN(c3ccccc3)CC1)OCCN2C | 25.3% (inactive) | -3.46 | – | –
CC1(c2ccc(OCC#N)cc2)C=C(c2ccc(OCC#N)cc2)n2nc(C(F)(F)F)nc2N1 (stereo not drawn) | -10.8% (inactive) | -2.27 | – | –
COc1cc(NC(=O)CCc2c(C)[nH]c(=O)c(C#N)c2C)cc(OC)c1 | – | -2.94 | 0.058 µM (active) | –
NC(=O)N/N=C/C=C/c1ccccc1 | -3.42% (inactive) | -8.08 | – | –
COCCCNCCCOc1ccc(C)cc1Br | 9.41% (inactive) | -14.3 | – | –
O=C(c1cc(-c2ccc(O)cc2)on1)N1CCN(c2ccc(F)cc2)CC1 | 5.87% (inactive) | -16.1 | – | –
Cc1ccccc1-n1ncc2c1CC(C)(C)CC2NC(=O)CCC(F)(F)F (stereo not drawn) | 3.89% (inactive) | 7.77 | – | –
CCC(C)(C)NC(=O)CN(Cc1ccc2c(c1)OCO2)C(=O)CCC(=O)Nc1ccccn1 | – | – | – | inactive

SMILES | lipid storage change, negative = inhibition | cell number change [%] | Potency | outcome
COC(=O)c1sc(NC(=O)C2c3ccccc3Oc3ccccc32)c(C(=O)OC)c1C | -0.563% (inactive) | 5.22 | – | –
Cc1cc(C)c(S(=O)(=O)N(C)c2ccccc2)c(C)c1 | 7.23% (inactive) | -0.745 | – | –
COCCCNC(=O)/C=C1\Sc2ccccc2N(Cc2ccccc2F)C1=O | 0.378% (inactive) | 12.6 | – | –
Cc1cccc(NC(=O)c2ccc([N+](=O)[O-])o2)c1C | -1.69% (inactive) | 8.85 | – | –
COC(=O)C1=C(C)N=C2SC(C#N)=C(N)N2C1c1cc(OC)c(OC)c(OC)c1 (stereo not drawn) | -7.72% (inactive) | 2.55 | – | –
CCN1CCN(C(c2cccnc2)c2c(NC(=O)c3ccco3)sc(C)c2C)CC1 (stereo not drawn) | – | -4.13 | 8.2 µM (active) | –
Cc1ccc(N=Cc2c(O)n(C)c(=O)n(C)c2=O)nc1 | 1.38% (inactive) | 3.34 | – | –
O=C(COC(=O)CC1CCCC1)Nc1ccc(Cl)cn1 | -8.5% (inactive) | 2.11 | – | –
CCCNc1c(NS(=O)(=O)c2ccc3c(c2)CCCC3)c(=O)oc2ccccc12 | – | -4.72 | – | inactive
O=C(c1ccccc1)N1CCN(C2CCCCCC2)CC1 | – | -3.45 | 25.9 µM (active) | –
CN(c1ccc(C(=O)N2CCOCC2)cc1)S(C)(=O)=O | – | -14.6 | 25.9 µM (active) | –
COc1ccc(C(c2c(NC(=O)c3ccco3)sc(C)c2C)N2CCOCC2)cc1 (stereo not drawn) | – | – | – | inactive
O=C(CCCN1C(=O)S/C(=C/c2ccccc2)C1=S)Nc1ccc(C(=O)O)cc1 | – | 10.3 | – | inactive
O=C(Cn1cccc1C(=O)c1ccccc1)NCCCN1CCOCC1 | 4.62% (inactive) | -0.598 | – | –
CN(Cc1ccccc1)C(=O)COc1ccc(N(C)S(=O)(=O)c2ccc(F)cc2)cc1 | -2.56% (inactive) | -1.11 | – | –
CCOc1ccc(CCNC(=O)c2ccc3ccccc3n2)cc1OCC | – | -6.07 | 8.2 µM (active) | –
O=C(CCN1C(=O)/C(=C/c2ccccc2)SC1=S)Nc1ccccn1 | – | -0.917 | – | inactive
CCOC(=O)c1cc(NC(=O)CN2CCCC2)cc(C(=O)OCC)c1 | – | -1.35 | 2.31 µM (active) | –
Cc1ccc(CN2CCN(CC(C)C)C(CCO)C2)s1 (stereo not drawn) | 6.7% (inactive) | 20.3 | – | –
C=CCOc1ccc(-c2nc3c(c(=O)[nH]c(=O)n3CCCC)n2C)cc1Br | -0.288% (inactive) | 12.1 | – | –
CCn1cc([N+](=O)[O-])c(C(=O)Nc2nc(-c3ccc(C)cc3)c(C)s2)n1 | – | 18.4 | 4.61 µM (active) | –
COc1nn(CC(=O)N2N=C(C)CC2(O)C(F)F)cc1[N+](=O)[O-] (stereo not drawn) | -2.88% (inactive) | 5.87 | – | –

Reference: PubChem BioAssay AID2685 (National Center for Advancing Translational Sciences (NCATS), 2010)
